The results in this text go back to publication PMC4336329 (PLoS ONE, 2015).

Hit rate of the full screen: of about 310,000 compounds, about 14,000 (4.5%) showed an effect of 50% or more. The effect is printed as a negative number. Shown is part of a subset that was picked to be rich in strong results.
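Further: peak tail current of the secondary pulse compared with the same well before compound.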

Chain of human ether-à-go-go-related gene (hERG) potassium channel (Q12809 whole entry, looked up): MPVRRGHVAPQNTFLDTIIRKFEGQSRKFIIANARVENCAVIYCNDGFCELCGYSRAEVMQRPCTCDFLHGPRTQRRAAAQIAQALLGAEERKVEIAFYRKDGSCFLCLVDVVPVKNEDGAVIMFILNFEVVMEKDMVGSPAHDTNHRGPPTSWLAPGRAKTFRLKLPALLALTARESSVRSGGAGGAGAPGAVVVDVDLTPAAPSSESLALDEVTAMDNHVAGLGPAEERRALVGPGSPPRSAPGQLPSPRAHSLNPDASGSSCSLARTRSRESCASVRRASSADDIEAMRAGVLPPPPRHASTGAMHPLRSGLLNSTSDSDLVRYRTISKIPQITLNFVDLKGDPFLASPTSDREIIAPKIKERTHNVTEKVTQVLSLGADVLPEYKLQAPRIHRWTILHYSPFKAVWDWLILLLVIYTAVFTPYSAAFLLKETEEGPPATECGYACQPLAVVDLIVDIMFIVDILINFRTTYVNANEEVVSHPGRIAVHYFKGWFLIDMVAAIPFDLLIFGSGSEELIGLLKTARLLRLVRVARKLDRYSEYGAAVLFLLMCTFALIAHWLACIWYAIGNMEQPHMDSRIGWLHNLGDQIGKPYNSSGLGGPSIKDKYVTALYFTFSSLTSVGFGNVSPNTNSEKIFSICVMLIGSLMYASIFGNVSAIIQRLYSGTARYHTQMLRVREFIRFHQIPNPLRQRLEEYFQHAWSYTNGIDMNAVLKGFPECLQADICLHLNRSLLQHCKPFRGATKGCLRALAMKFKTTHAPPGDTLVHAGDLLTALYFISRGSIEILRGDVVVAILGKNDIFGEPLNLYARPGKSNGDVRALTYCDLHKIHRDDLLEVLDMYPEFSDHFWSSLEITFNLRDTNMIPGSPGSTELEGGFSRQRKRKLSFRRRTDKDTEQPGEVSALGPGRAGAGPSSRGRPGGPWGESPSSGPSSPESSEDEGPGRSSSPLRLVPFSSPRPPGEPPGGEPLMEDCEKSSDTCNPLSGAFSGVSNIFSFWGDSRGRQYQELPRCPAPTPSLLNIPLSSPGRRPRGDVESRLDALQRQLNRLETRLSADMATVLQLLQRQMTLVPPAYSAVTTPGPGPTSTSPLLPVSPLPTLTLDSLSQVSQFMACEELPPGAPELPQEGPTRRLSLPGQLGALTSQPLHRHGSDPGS

The experiment addresses human ether-à-go-go-related gene (hERG) potassium channel (human, UniProt Q12809). The experiment can be described thus: primary screen, population patch clamp on CHO cells stably expressing hERG; higher = less effect of the substance.
As for `CC(=O)c1ccc(N2CCN(C(=O)c3n[nH]c4ccccc34)CC2)cc1`, the “hERG current change (%, negative = inhibition) at 10uM” value is -34.3%.

In the case of `Cc1ccc(S(=O)(=O)Nc2cccc(C(=O)NCC(C)(C)N3CCOCC3)c2)cc1F`, the “hERG current change (%, negative = inhibition) at 10uM” value is reported as -50.3%. `CC1(C)c2cc(O)ccc2OC1N1CCOCC1` (centres unmarked): the “hERG current change (%, negative = inhibition) at 10uM” value came to 13.6%. With `Nc1nc(CSc2ncccn2)nc(Nc2ccccc2)n1` the figure was 1.55%; with `COc1ccccc1C(=O)Nc1ccccc1N1CCCCC1`, -22.4%; with `CCOc1cccc(CN2CCCC(CCC(=O)NCc3ccccc3F)C2)c1O` (centres unmarked), -65%. Take `Cc1ccccc1C1NS(=O)(=O)N=C1N` (centres unmarked): the “hERG current change (%, negative = inhibition) at 10uM” value was 23.3%. As to `COC(=O)c1[nH]c2cc(OC)ccc2c1NC(=O)CCN1CCCCC1`, the “hERG current change (%, negative = inhibition) at 10uM” value is given as -20.5%. As to `Oc1ccc(/C=N/N=C(c2ccccc2)c2ccccc2)c(O)c1O`, the “hERG current change (%, negative = inhibition) at 10uM” value came out at 8.49%. For the compound `CCOC(=O)c1ccc(NCc2ccncc2)cc1`, the “hERG current change (%, negative = inhibition) at 10uM” value is given as -1.66%. For the compound `Cc1ccc(S(=O)(=O)CCC(=O)OCC(=O)NCc2ccc(Cl)cc2)cc1`, the “hERG current change (%, negative = inhibition) at 10uM” value is listed as 36.8%.

Regarding `CCOc1ccc(CCNC(=O)c2ccc(CS(=O)Cc3cccc(Cl)c3)o2)cc1` (centres unmarked), the “hERG current change (%, negative = inhibition) at 10uM” value was -76%. As for `COc1ccc2c(c1)CC/C(=C/c1ccco1)C2=O`, the “hERG current change (%, negative = inhibition) at 10uM” value is reported as 10.7%.

As to `O=C(CSC1=NCCS1)Nc1ccnc2ccccc12`, the “hERG current change (%, negative = inhibition) at 10uM” value is reported as -5.91%. Consider `Nc1nc(CN2CCN(c3cccc(Cl)c3)CC2)nc(N2CCCc3ccccc32)n1`, for which the “hERG current change (%, negative = inhibition) at 10uM” value was determined as -6.96%. With `COc1ccc(/C=N/NC(=O)c2cccc(OC(F)(F)C(F)F)c2)c(OC)c1OC` the figure was -3.77%; with `Cc1cccn2c(=O)c3cc(C(=O)NC4CCCCCC4)sc3nc12`, 9.51%.

For the compound `O=C(c1cccc(S(=O)(=O)N2CCCCCC2)c1)N1CCN(c2ccccc2F)CC1`, the “hERG current change (%, negative = inhibition) at 10uM” value was -58%.

Regarding `O=C(O)CN1c2cccc3cccc(c23)S1(=O)=O`, the “hERG current change (%, negative = inhibition) at 10uM” value is 32.4%. In the case of `COc1ccc(Cl)cc1NC(=O)CN(C)C(=O)c1ccc(N2CCCCC2)c([N+](=O)[O-])c1`, the “hERG current change (%, negative = inhibition) at 10uM” value is reported as -18.8%. On to `COc1ccc(OC)c(C(=O)c2coc3ccc(O)c(CN4CCOCC4)c23)c1`, for which the “hERG current change (%, negative = inhibition) at 10uM” value is listed as -39.7%. `Clc1ccc(-c2csc(N/N=C\c3cccnc3)n2)cc1`: the “hERG current change (%, negative = inhibition) at 10uM” value is on record as 6.05%. Take `O=c1[nH]oc2cc(Cl)ccc12`: the “hERG current change (%, negative = inhibition) at 10uM” value is listed as 11.3%. Consider `Cc1ccc(C2Nc3cccc4cccc(c34)N2)s1`, for which the “hERG current change (%, negative = inhibition) at 10uM” value is reported as -4.53%. Regarding `CCCC(c1nnnn1C(C)(C)CC)N1CCN(C2CCCC2)CC1.Cl` (centres unmarked), the “hERG current change (%, negative = inhibition) at 10uM” value turned out to be -35.3%. As for `C=CCn1c(COc2ccccc2)nnc1SCC(=O)C(C)(C)C`, the “hERG current change (%, negative = inhibition) at 10uM” value is listed as -13.6%. With `COc1ccc(C(=O)N=C2SC3CS(=O)(=O)CC3N2c2ccccc2)cc1OC` (centres unmarked) the figure was 11%; with `O=C1NC(Cc2c[nH]c3ccccc23)C(=O)N1c1ccc(F)cc1` (centres unmarked), 12.4%; with `CCCCn1c(-c2ccco2)nc2ccccc2c1=O`, -12.2%. As for `O=C1c2ccccc2C(=O)C12OC2c1ccc(Cl)cc1Cl` (centres unmarked), the “hERG current change (%, negative = inhibition) at 10uM” value was 4.07%. `Cc1ccc(S(=O)(=O)NCCC(=O)OCC(=O)NC(=O)c2cccn2C)cc1`: the “hERG current change (%, negative = inhibition) at 10uM” value is -12.5%. With `O=C(Nc1cccc(S(=O)(=O)N2CCCCC2)c1)C1CC1`, the “hERG current change (%, negative = inhibition) at 10uM” value came out at -10.6%. On to `O=C(O)C(=O)O.O=C(c1ccco1)N1CCN(Cc2ccccc2F)CC1`, for which the “hERG current change (%, negative = inhibition) at 10uM” value came out at 3.7%.

On to `Cc1cccc(-n2c(C)cc(C)c(C#N)c2=O)c1`, for which the “hERG current change (%, negative = inhibition) at 10uM” value came out at 7.18%.

Consider `CC(=O)NCCc1nc2cc(NC(=O)Nc3ccccc3)ccc2n1C`, for which the “hERG current change (%, negative = inhibition) at 10uM” value is listed as -53.8%. The figure for `CCCCN(C)C(=S)Nc1ccc2nc3n(c(=O)c2c1)CCCCC3` is -81.2%; for `Cc1cc(-n2cccn2)ccc1CN1CCN(CC(C)C)C(CCO)C1` (centres unmarked) it is -45.5%; for `CN(Cc1ccccc1)C(=S)Nc1ccc(OC(F)F)cc1` it is -21.2%.

Regarding `COC(=O)C1=C(C(=O)OC)[C@@H]2N(Cc3ccccc3)c3ccccc3[C@@]23C[C@@H](C(=O)OC)N(C(=O)NC(C)(C)C)C3=N1`, the “hERG current change (%, negative = inhibition) at 10uM” value is given as -11.7%. For `Cc1ccc2[nH]c(CN3CCC(CO)(CC4CCCCO4)CC3)c(C)c2c1` (centres unmarked), the “hERG current change (%, negative = inhibition) at 10uM” value is reported as -43.7%. Consider `Cn1c(SCc2nc(-c3ccc(Cl)cc3)no2)nnc1-c1ccco1`, for which the “hERG current change (%, negative = inhibition) at 10uM” value was -53.2%. As to `C/C(=N/NC(N)=S)c1ccc(Br)s1`, the “hERG current change (%, negative = inhibition) at 10uM” value is given as 16.8%. On to `Cn1c(OCc2cccnc2)nc2c1c(=O)n(Cc1ccc(F)cc1)c(=O)n2C`, for which the “hERG current change (%, negative = inhibition) at 10uM” value is -51.9%. With `NC(=O)c1cc([N+](=O)[O-])cc2c1C=Cc1ccccc1O2`, the “hERG current change (%, negative = inhibition) at 10uM” value was 2.92%. For the compound `Nc1c(Cl)ncnc1N/N=C/c1ccnc2ccccc12`, the “hERG current change (%, negative = inhibition) at 10uM” value came out at 1.91%.

Take `CCCCCNCC(=O)Nc1cc(C(F)(F)F)ccc1OCCOC`: the “hERG current change (%, negative = inhibition) at 10uM” value is reported as -34.2%. With `COCCN(CC(=O)NCc1ccc(OC)cc1)C(=O)CCC(=O)Nc1nccs1` the figure was -8.1%; with `CC1=C(C(=O)N2CCN(C(=O)c3ccco3)CC2)C2(CCC(C)CC2)OC1=O` (centres unmarked), -63.8%; with `COc1ccc(NC(=O)CSc2nnc(-c3ccco3)c(-c3ccco3)n2)cc1OC`, -29.4%.

As for `COC(=O)c1ccc(NC(=S)N(Cc2cccnc2)Cc2ccco2)cc1`, the “hERG current change (%, negative = inhibition) at 10uM” value was -29.1%. Take `CC(C)n1c(N2CCN(C(=O)Nc3ccc(F)cc3F)CC2)nc2ccccc21`: the “hERG current change (%, negative = inhibition) at 10uM” value was -26.3%. Regarding `CCCC(C)c1nc(C(N)=O)c2[nH]c(=O)n(-c3ccc(OC)c(OC)c3)c2n1` (centres unmarked), the “hERG current change (%, negative = inhibition) at 10uM” value is on record as 12.6%.

Consider `O=S(=O)(Nc1ccc(Br)cc1)c1cccc(NC(=S)NCCN2CCOCC2)c1`, for which the “hERG current change (%, negative = inhibition) at 10uM” value is listed as 3.16%.

In the case of `COc1ccc(Cl)cc1NC(=O)C(C)Sc1nnc(C2CC2)n1C1CC1` (centres unmarked), the “hERG current change (%, negative = inhibition) at 10uM” value was -69.5%. The figure for `COc1cc(C(=O)NCC(c2cccnc2)N2CCN(C)CC2)cc(OC)c1OC` (centres unmarked) is 12.9%; for `COc1cccc(OCC(O)CN2CCN(c3ccc(Cl)cc3)CC2)c1` (centres unmarked) it is -71.9%; for `Cn1nc(C(F)(F)F)c(-c2ccccc2)c1NC(=O)c1ccco1` it is -3.07%. With `Cc1ccc(/C=C/C(=O)N2CCN(c3ccc(F)cc3)CC2)o1` the figure was -15.8%; with `COc1ccc(CNC(=O)C(=O)N2CCC3(CC2)OCCN3S(=O)(=O)c2ccc(C)cc2)cc1`, -29.9%; with `O=C(Nc1ccccc1N1CCN(C(=O)c2ccc(Cl)cc2)CC1)c1ccc(Br)cc1`, -41.5%. With `COc1cc(Cn2nnc3ccccc32)cc(Br)c1O` the figure was 3%; with `CC(=O)c1ccc(N2CCN(C(=O)c3nn(C)c4c3CS(=O)(=O)c3ccccc3-4)CC2)cc1`, -64.5%. For `CCc1ccc(NC(=O)C2CCN(S(=O)(=O)c3cnc[nH]3)CC2)cc1`, the “hERG current change (%, negative = inhibition) at 10uM” value is given as 9.27%. With `Cc1ccc(/C=N/Nc2cc(C)nc(NCc3ccccc3)n2)cc1` the figure was -6.03%; with `CCOc1ccc(NC(=O)CSc2nccn2Cc2ccco2)cc1`, -19.5%. As to `CCOC(=O)c1cnc2c(ccc3ccccc32)c1NCCCN(C)C`, the “hERG current change (%, negative = inhibition) at 10uM” value was determined as -47%. Turning to `O=C(O)c1cncc(Br)c1`, the “hERG current change (%, negative = inhibition) at 10uM” value is listed as 27.3%. Consider `CC1CN(CCOc2ccccc2-c2ccccc2)CC(C)O1.O=C(O)C(=O)O` (centres unmarked), for which the “hERG current change (%, negative = inhibition) at 10uM” value is recorded as -9.99%. The figure for `COC(=O)c1cc(S(=O)(=O)NCCc2ccc(C)cc2)c[nH]1` is -9.92%. Consider `COc1cccc(NC(=O)C2C3C=CC(O3)C2C(=O)O)c1` (centres unmarked), for which the “hERG current change (%, negative = inhibition) at 10uM” value is given as 10.6%.

In the case of `CCCCCNC(=O)Cc1ccc(OC)cc1`, the “hERG current change (%, negative = inhibition) at 10uM” value is recorded as 1.41%. In the case of `O=C(N/N=C/c1coc2ccccc2c1=O)c1cccc([N+](=O)[O-])c1`, the “hERG current change (%, negative = inhibition) at 10uM” value is on record as 26.8%. For the compound `O=C(Nc1ccc(S(=O)(=O)N2CCCC2)cc1)c1ccccc1`, the “hERG current change (%, negative = inhibition) at 10uM” value is -7.24%.

Take `COCCN1CN=C(Nc2nc3ccccc3o2)NC1`: the “hERG current change (%, negative = inhibition) at 10uM” value is on record as 13.5%. In the case of `COc1ccc(Nc2c3c(nc4ccccc24)CCC3)cc1.Cl`, the “hERG current change (%, negative = inhibition) at 10uM” value is listed as -70.9%. Turning to `C=CCn1c(COc2ccccc2F)nnc1SCC(=O)N1CC(=O)Nc2ccccc21`, the “hERG current change (%, negative = inhibition) at 10uM” value is listed as -22.6%. In the case of `NC(=O)Cc1ccc(C(=O)c2ccccc2)s1`, the “hERG current change (%, negative = inhibition) at 10uM” value turned out to be 7.3%. With `O=C(CN1CCOCC1)Nc1ccc(F)cc1`, the “hERG current change (%, negative = inhibition) at 10uM” value was 2.97%. Consider `O=C(NCCc1csc(-c2cccnc2)n1)c1ccc(Br)o1`, for which the “hERG current change (%, negative = inhibition) at 10uM” value was -10.9%. The figure for `Cc1cc2nc(-c3ccc4c(c3)CCC4)ccn2n1` is -2.72%; for `Cc1ccc(NS(=O)(=O)c2cccc(C(=O)NCC(c3cccs3)N3CCOCC3)c2)cc1` (centres unmarked) it is -14.3%; for `CCOc1ccc(S(=O)(=O)N2CCC(C(=O)NCc3ccco3)CC2)cc1` it is -53%. As to `O=C1N=C(N2CCOCC2)S/C1=C\c1ccccc1OS(=O)(=O)c1ccccc1`, the “hERG current change (%, negative = inhibition) at 10uM” value was 0.61%.

As for `COc1cc2cc(CCCOC(=O)c3ccc(C#N)cc3)oc(=O)c2cc1OC`, the “hERG current change (%, negative = inhibition) at 10uM” value was -65%. For `O=C(COc1ccc(Cl)cc1Br)NC(=O)NCc1ccccc1`, the “hERG current change (%, negative = inhibition) at 10uM” value is 13.3%.

On to `COc1ccc(C(=O)N2CCN(CCNC(=O)C(=O)Nc3ccc(F)cc3)CC2)cc1`, for which the “hERG current change (%, negative = inhibition) at 10uM” value was -69.6%. The figure for `CC(O)c1nc2ccccc2n1CC(=O)Nc1ccc(F)cc1Cl` (centres unmarked) is 14.2%; for `COc1ccc(C2C3=C(CC(C)(C)CC3=O)Oc3ncn(CCO)c(=N)c32)cc1OC` (centres unmarked) it is -24.5%.

In the case of `COC(=O)C1=C(c2ccc(C(C)=O)cc2)C[C@@H]2CC[C@H]1N2C(=O)N1CCC(O)(c2ccc(Cl)cc2)CC1`, the “hERG current change (%, negative = inhibition) at 10uM” value was -73.6%.
